The text below walks through data of PubChem BioAssay (Tox21).

SMILES strings stand for the structures. Where “and” joins values, the source holds several entries; their conditions need not be identical. Identical values can stand only once. Inconclusive results are not listed. Entries that show only a call come without a potency. A number with no mark means an inactive call. Calls of active or inactive are those of the source. Calls come from the whole dose curve; as a rule, active = well fitted inhibition curve with a large enough effect in the signal ratio in the repeat runs; inconclusive = weak or mixed curves, or effect the other way; inactive = flat fitted curve, though single readings scatter; the % refers to the signal ratio.
Potency is the fitted concentration of half-maximal effect.

The nature of the assay: qHTS assay for small molecule disruptors of the mitochondrial membrane potential (AID 720635). The following applies: HepG2 mitochondrial membrane potential, Mito-MPS dye ratio; series mostly up to 83.2 µM. From the text: U.S. Tox21 Program National Center for Advancing Translational Sciences [NCATS] NIH Chemical Genomics Center [NCGC] U.S. Environmental Protection Agency [EPA] National Institutes of Environmental Health Sciences [NIEHS] National Toxicology Program [NTP] U.S. Food and Drug Administration [FDA] Tox21 Assay Overview: Mitochondrial membrane potential (MMP), one of the parameters for mitochondrial function, is generated by mitochondrial electron transport chain that creates an electrochemical gradient by a series of redox reactions. This gradient drives the synthesis of ATP, a crucial molecule for various cellular processes. Measuring MMP in living cells is commonly used to assess the effect of chemicals on mitochondrial function. […] The dye accumulates in the mitochondria of healthy cells as aggregates, with red fluorescence. The mitochondrial potential collapses and the dye can no longer accumulate in the mitochondria and remains in the cytoplasm in monomers, with green fluorescence.
Tox21 Assay Protocol Summary: 2,000 HepG2 cells in 5 uL/well were dispensed into black, clear-bottom 1536-well plates using a Multidrop Combi (Thermo Scientific) dispenser. The assay plates were incubated overnight at 37C to allow cells to attach to the wells, followed by the transfer of 23 nL compound or DMSO vehicle by a pin tool (Kalypsys). The plates were incubated for 1 hr at 37C and 5% CO2, followed by the addition of 5 uL of 2X Mito-MPS dye (BD Biosciences) into each well using Flying Reagent Dispenser (Aurora Discovery) and then following 30 min incubation at 37C. Fluorescence intensity (490nm excitation and 535nm emission for monomers; and 540nm excitation and 590nm emissions for aggregates) was measured using an Envision plate reader.
In general terms: Quantitative high-throughput screening tests each substance at several concentrations.
Regarding `Cc1cc(C(C#N)c2ccc(Cl)cc2)c(Cl)cc1NC(=O)c1cc(I)cc(I)c1O` (stereo not given), the Potency is 2.37 µM (active).
On the same count and under the same terms, the figure for `Cc1cc(C(C)(C)C)c(O)c(C)c1Cn1c(=O)n(Cc2c(C)cc(C(C)(C)C)c(O)c2C)c(=O)n(Cc2c(C)cc(C(C)(C)C)c(O)c2C)c1=O` is 9.69 µM (active).
As for `Cc1ccc(C(=O)O)cc1`, the Potency result was “inactive”.
`CC1=Nc2ccccc2C1(C)C`: the Potency entry was “inactive”.
Still for that read-out and setting: with `CCc1cccc(CC)c1NC(=O)CN(CC(=O)O)CC(=O)O` the entry was “inactive”; with `C=CC(C)(CCC=C(C)C)OC=O` (stereo not given), “inactive”.
For `CN(C)c1ccc(C(=C2C=CC(=[N+](C)C)C=C2)c2ccc(N(C)C)cc2)cc1`, the Potency was 139 nM (active) and 30.5 nM (active) and 68.6 nM (active).
As to `Nc1cc(Cl)c(O)c(Cl)c1`, the Potency was 7.7 µM (active).
The same measure, in the same setting: the figure for `CCc1oc2ccccc2c1C(=O)c1cc(I)c(O)c(I)c1` is 2.66 µM (active); for `COC(=O)C1=C(C)NC(C)=C(C(=O)OCCN2CCN(C(c3ccccc3)c3ccccc3)CC2)C1c1cccc([N+](=O)[O-])c1` (stereo not given) it is 10.6 µM (active); for `O=C1C(c2[nH]c3ccc(S(=O)(=O)O)cc3c2O)=Nc2ccc(S(=O)(=O)O)cc21` it is “inactive”.
Turning to `C=Cc1ccccc1C=C`, the Potency entry was “inactive”.
Still for that read-out and setting: the entry for `CC(C)OC(=O)C(O)(CC(=O)O)CC(=O)O` is “inactive”; for `C/C=C/C=C/COC(=O)C(C)C` it is “inactive”.
For `Cc1cc(=O)oc2cc(O)cc(O)c12`, the Potency is 61.3 µM (active).
For the compound `COc1cccc(OC)c1C(=O)O`, the Potency entry was “inactive”.
Still for that read-out and setting: with `Oc1c(I)cc(Cl)c2cccnc12` the figure was 48.5 µM (active); with `O=C(/C=C/c1ccc(O)c(O)c1)O[C@@H](C(=O)O)[C@@H](OC(=O)/C=C/c1ccc(O)c(O)c1)C(=O)O`, “inactive”; with `ClCCl`, “inactive”.
Take `CC(N=C(NC#N)Nc1ccncc1)C(C)(C)C` (stereo not given): the Potency result is “inactive”.
With `O=C(O)O`, the ratio activity, negative = MMP loss is 7.15% [at 8.08 µM].
For `CC[N+](CC)(CC)CCOC(=O)C(C1CCCC1)C1CCCC1`, the Potency result was “inactive”.
As for `c1ccsc1`, the Potency entry is “inactive”.
On the same count and under the same terms, with `CCN1C(=O)c2ccccc2C1Nc1ccc(OCCN2CCCCC2)cc1` (stereo not given) the entry was “inactive”; with `CC(C)(C)NSc1nc2ccccc2s1`, 24.8 µM (active).
On to `Oc1cc(Cl)cc(Cl)c1Cl`, for which the Potency was 4.97 µM (active).
`C[C@@H](O)[C@H](N)C(=O)O`: the Potency result is “inactive”.
The same measure, in the same setting: with `CCCCCCCCCCCCOC(=O)c1ccc(O)cc1` the figure was 3.46 µM (active).
On the same count and under the same terms, with `COC(=O)Nc1nc2ccc(C(=O)c3ccccc3)cc2[nH]1` the figure was 2.27 µM (active); with `NC(=S)NC(N)=S`, “inactive”; with `CCC(CC)(CC(=O)Nc1cccc(/C=C/c2nc(C3CCC3)cs2)c1)C(=O)O`, 27.8 µM (active).
Regarding `OC[C@H]1O[C@H](O[C@H]2O[C@H](CO)[C@@H](O)[C@H](O)[C@H]2O)[C@H](O)[C@@H](O)[C@@H]1O`, the Potency result is “inactive”.
Turning to `CNC(=O)c1ccccc1Sc1ccc2c(/C=C/c3ccccn3)n[nH]c2c1`, the Potency was 2.37 µM (active).
Still for that read-out and setting: the figure for `O=C1c2ccccc2C(=O)N1SC1CCCCC1` is 54.4 µM (active) and 48.6 µM (active); for `CCn1c2ccccc2c2cc([N+](=O)[O-])ccc21` it is 30.6 µM (active); for `CC(=O)[C@H]1CC[C@H]2[C@@H]3CCC4=CC(=O)CC[C@]4(C)[C@H]3CC[C@]12C` it is 19.3 µM (active).
Still for that read-out and setting: the entry for `CN(C)C(=O)COC(=O)Cc1ccc(OC(=O)c2ccc(N=C(N)N)cc2)cc1` is “inactive”.
On the same count and under the same terms, the entry for `CCCCCCCC` is “inactive”; for `C=CCn1c(=O)n(CC=C)c(=O)n(CC=C)c1=O` it is “inactive”.
For `CCCCCCCCCCCCCC[N+](C)(C)C`, the Potency was 17.6 µM (active) and 13.2 µM (active) and 6.85 µM (active).
